Results filed as inconclusive are left out. Activity calls are given as the source filed them. The call rests on the fitted dose curve; in most records, active means well fitted inhibition curve with a large enough effect; inconclusive means small, poorly fitted or top-dose-only effect; inactive means flat fitted curve, though single readings scatter.
How the values were obtained:
Test in all cases: qHTS profiling for inhibitors of Plasmodium falciparum proliferation (AID 504749); further: nearly all actives have a fitted effect of over 60% in size
Conditions in all cases: P. falciparum in erythrocytes, SYBR Green DNA, 72 h; series mostly up to 28.7 µM
CP192 = system: CP192
Procedure, shortened: (§1)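 SYBR Green fluorescence of parasite DNA, read after lysis and overnight dark incubation, measured growth over 72 h in erythrocyte culture at 0.3% parasitemia and 2.5% hematocrit. Data normalised to DMSO and 0.29 uM artemisinin, with plate-drift correction.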

CP194 = system: CP194
Procedure, shortened: as §1

CP201 = system: CP201
Procedure, shortened: as §1

CP211 = system: CP211
Procedure, shortened: as §1

CP215 = system: CP215
Procedure, shortened: as §1

CP217 = system: CP217
Procedure, shortened: as §1

CP237 = system: CP237
Procedure, shortened: as §1

CP238 = system: CP238
Procedure, shortened: as §1

CP247 = system: CP247
Procedure, shortened: as §1

CP250 = system: CP250
Procedure, shortened: as §1

CP252 = system: CP252
Procedure, shortened: as §1

CP256 = system: CP256
Procedure, shortened: as §1

CP260 = system: CP260
Procedure, shortened: as §1

CP262 = system: CP262
Procedure, shortened: as §1

CP265 = system: CP265
Procedure, shortened: as §1

CP266 = system: CP266
Procedure, shortened: as §1

CP268 = system: CP268
Procedure, shortened: as §1

CP269 = system: CP269
Procedure, shortened: as §1

CP286 = system: CP286
Procedure, shortened: as §1

CP291 = system: CP291
Procedure, shortened: as §1

Measured: Potency

COc1ccccc1N1CCN(CCCNc2cc(=O)n(C)c(=O)n2C)CC1
inactive: all assays above

CC(=O)O[C@]1(C(C)=O)CC[C@H]2[C@@H]3C=C(Cl)C4=CC(=O)[C@@H]5C[C@@H]5[C@]4(C)[C@H]3CC[C@@]21C
inactive: CP238 | CP247 | CP250 | CP252 | CP265

NC(N)=Nc1nc(CSCC/C(N)=N/S(N)(=O)=O)cs1
inactive: all assays above

O=c1[nH]cnc2c1ncn2[C@H]1CC[C@@H](CO)O1
not listed: CP260 | CP265
inactive: all other assays above

C[N+](C)(C)CCCCCC[N+](C)(C)C
inactive: all assays above

Source: PubChem BioAssay (NCATS)
